Data as given in PubChem BioAssay AID1851 (National Center for Advancing Translational Sciences (NCATS), 2009).
About 4,000 (25%) of roughly 16,000 compounds were called active. About 26% were inconclusive and are not listed. The list is a sample of the results. A number with no mark means an inactive call. Calls come from the whole dose curve; as a rule, active = well fitted curve in the direction sought with a large enough effect; inconclusive = small, poorly fitted or top-dose-only effect, or effect the other way; inactive = no such curve, though single readings can be large or run the other way.

Molecular target: Cytochrome P450 2C9 (Homo sapiens) (UniProt P11712)
Assay: Cytochrome panel assay with activity outcomes
Conditions: recombinant CYP, pro-luciferin dealkylation, luminescence, p450-cyp2c9; series mostly up to 57.1 µM; activity, negative = inhibition: at the top concentration
% is set by controls: 0 for no effect and ±100 for the full control effect.

Cytochrome P450 2C9 (Homo sapiens), sequence (P11712 whole entry, looked up): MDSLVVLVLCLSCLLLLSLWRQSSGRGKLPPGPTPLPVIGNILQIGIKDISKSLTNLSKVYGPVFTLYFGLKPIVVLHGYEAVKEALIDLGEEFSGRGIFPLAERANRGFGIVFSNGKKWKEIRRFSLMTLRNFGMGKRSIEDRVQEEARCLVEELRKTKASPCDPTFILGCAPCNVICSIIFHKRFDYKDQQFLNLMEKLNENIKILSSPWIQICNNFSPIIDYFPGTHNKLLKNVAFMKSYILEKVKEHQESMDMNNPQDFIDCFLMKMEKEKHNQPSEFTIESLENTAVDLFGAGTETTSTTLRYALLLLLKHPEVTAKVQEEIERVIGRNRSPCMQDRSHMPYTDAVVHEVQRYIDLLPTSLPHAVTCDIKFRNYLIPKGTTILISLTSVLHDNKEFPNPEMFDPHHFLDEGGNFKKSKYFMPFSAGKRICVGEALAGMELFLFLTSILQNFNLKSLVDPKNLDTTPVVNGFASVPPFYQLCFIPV

| Compound | activity, negative = inhibition | AC50 |
| --- | --- | --- |
| C=CCn1c(=O)c2c(nc(-c3ccc(S(=O)(=O)O)cc3)n2C)n(C)c1=O | 23.6% | – |
| N[C@H](CCC(=O)NCC(=O)O)C(=O)O | -0.143% | – |
| CC1=CC(=O)CC(C)(C)[C@]1(O)/C=C\C(C)=C\C(=O)O | 9.93% [at 11.4 µM] | – |
| N#Cc1ccc(C(=O)Nc2ccc(N3CCN(C(=O)c4ccco4)CC3)cc2)c(F)c1 | -19.7% | – |
| C=CCSC1=Nc2sccc2C2=NC(=O)CN12 | -5.09% | – |
| CCCCCCCCSc1nnc(CSc2nc3nc(C)cc(C)n3n2)o1 | – | 17.8 µM (active) |
| CO/N=C(\C(=O)N[C@@H]1C(=O)N2C(C(=O)[O-])=C(C[N+]3(C)CCCC3)CS[C@@H]12)c1csc(N)n1 | -12.8% [at 25.6 µM] | – |
| CC(=O)Nc1ccc([N+](=O)[O-])cn1 | 9.45% | – |
| COC(=O)CNC(=O)CCCCC(=O)NCC(=O)OC | 5.38% | – |
| Cc1noc(C)c1-c1ccc2ncnc(N3CCOCC3)c2c1 | 7.24% [at 2.29 µM] | – |
| COc1ccccc1CC(=N)N1C[C@@H]2C(=O)CCC(c3ccccc3)(c3ccccc3)[C@@H]2C1 | 1.86% | – |
| C=CCOc1ccc2cccc(/C=N/NC(=O)c3cc4cc([N+](=O)[O-])ccc4s3)c2c1 | -31.2% | – |
| COc1cccc(NC(=O)COC(=O)c2nc3nccc(C)n3n2)c1 | -20% | – |
| COc1ccccc1CN1CC[C@@]2(CCCN(S(=O)(=O)c3ccccc3)C2)C1 | -6.93% | – |
| c1ccc(-c2nc(NCc3cccnc3)c3ccccc3n2)cc1 | – | 3.55 µM (active) |
| CCCCNC(=O)C(=O)c1ccccc1NC(C)=O | 16.8% | – |
| COc1cc(/C=C(/C#N)c2nc3ccccc3[nH]2)ccc1Oc1ncccc1[N+](=O)[O-] | – | 2 µM (active) |
| CN(C)S(=O)(=O)Oc1cccc(C(=O)Nc2ccccc2Cl)c1 | – | 5.01 µM (active) |
| CCCCN(C)CCCNC(=O)CCn1nc(-c2ccccc2)ccc1=O | -20.5% | – |
| N#Cc1cccc(-c2nc(NCc3ccccc3)c3ccccc3n2)c1 | -29.7% [at 2.29 µM] | – |
| COC(=O)[C@@]1(Cc2ccc(F)cc2)[C@H]2c3cc(C(=O)N4CCCC4)n(Cc4ccc(C)c(F)c4F)c3C[C@H]2CN1C(=O)c1ccccc1 | – | 10 µM (active) |
| CCCNC1CCS(=O)(=O)C1 (stereo not given) | -6.49% | – |

| Compound | activity, negative = inhibition | AC50 |
| --- | --- | --- |
| O=C(CSc1nnc(-c2ccncc2)n1Cc1ccccc1)Nc1nccs1 | – | 10 µM (active) |
| CS(=O)(=O)Nc1cccc(-c2cncnc2NCc2ccccc2)c1 | – | 0.398 µM (active) |
| Clc1ccc(COc2ccccn2)cc1Cl | -2.18% | – |
| CC[C@H](NC(=O)c1c(C)c(-c2ccccc2)nc2ccccc12)c1ccccc1 | -5.92% | – |
| CN(C)c1ncc2nc(-c3cccs3)c(=O)n(Cc3cccs3)c2n1 | 27.9% | – |
| CCc1ccc(N(C(=O)c2csnn2)C(C(=O)NCc2ccccc2)c2ccco2)cc1 (stereo not given) | – | 14.1 µM (active) |
| CCCCN1C(=O)CCC(C(=O)O)C1c1ccccc1 (stereo not given) | 0.737% | – |
| COCC(=O)N1CCC2(CC1)CCN(c1cccc(-c3ccccc3)c1)CC2 | -12.7% | – |
| Cc1ccc(OCC(O)Cn2c3ccccc3c3ccccc32)cc1 (stereo not given) | – | 4.47 µM (active) |
| N#CCCn1c(=O)cnc2cnc(OCc3ccccc3)nc21 | – | inactive |
| COc1ccccc1CNc1cc(-c2c(C)noc2C)ncn1 | -2.44% [at 2.29 µM] | – |
| O=C(c1cc(C(F)(F)F)cc(C(F)(F)F)c1)N1CCC2(CC1)CCN(c1ccncc1)CC2 | -26% | – |
| O=C(Nc1nccs1)C1Cc2ccccc2CN1S(=O)(=O)c1ccc(F)cc1 (stereo not given) | – | 12.6 µM (active) |
| O=C(O)c1ccc(NS(=O)(=O)Cc2ccccc2)cc1 | -7.98% [at 11.4 µM] | – |
| Cn1ncc(Cl)c1C(=O)Nc1cccnc1 | -33.2% | – |
| CCCCNc1nc(-c2ccccc2)c(C(=O)OCC)cc1C#N | – | 3.16 µM (active) |
| CC1(C)CC(=O)C2=C(C1)N(Cc1ccccc1)C(=O)C2(O)C(F)(F)F (stereo not given) | -15.3% | – |
| O=c1c(-c2ccccc2)nc2cnc(N3CCNCC3)nc2n1C1CC1 | – | 0.158 µM (active) |
| CCc1cc2c(=O)c(-c3nc4ccccc4n3C)c(C)oc2c(CN(CC)CC)c1O | – | 14.1 µM (active) |
| O=C(O)[C@@H]1CCCN1 | 1.2% [at 11.4 µM] | – |
| Cc1noc(C)c1C(=O)N1CCC2(CC1)CN(c1ccccc1)C2 | 1.9% | – |
| O=C(NCCc1ccc(Cl)cc1)C1CCN(S(=O)(=O)N2CCC3(CC2)OCCO3)CC1 | – | 7.08 µM (active) |

| Compound | activity, negative = inhibition | AC50 |
| --- | --- | --- |
| Cc1ccc(C(=O)NCCNc2ccc(Cl)cc2[N+](=O)[O-])o1 | – | 10 µM (active) |
| OCCCNc1ncnc2[nH]ncc12 | -4.6% [at 11.4 µM] | – |
| CCOC(=O)CSc1nnc(Cc2cc(=O)[nH]c(=O)[nH]2)n1-c1cccc(OC)c1 | -0.051% | – |
| CO/N=C(/CNC(=O)c1cccc(Cl)c1)c1ccc(Cl)cc1 | – | 3.55 µM (active) |
| CCS(=O)(=O)N1CCC(C(=O)NCCCN2CCCC2)CC1 | 14.5% | – |
| Cc1ccc(-n2c(C)cc(C(=S)N3CCOCC3)c2C)cc1C | – | 11.2 µM (active) |
| CO[C@@H]1COC(=O)C/C=C\[C@@H](C)COC(=O)[C@H](Cc2ccccc2)NC(=O)C/C=C\[C@H]1C | -17.6% [at 11.4 µM] | – |
| Cc1ccc(S(=O)(=O)O[C@@H]2[C@H]([C@@H]3COC(C)(C)O3)O[C@H]3OC(C)(C)O[C@@H]32)cc1 | 4.54% [at 11.4 µM] | – |
| CCC(C)(C)n1nnnc1C(c1ccc(C)cc1)N1CCC(C)CC1 (stereo not given) | – | 28.2 µM (active) |
| Cn1cccc1CC(=O)N/N=C\c1cccs1 | -23.2% | – |
| COc1ccc(CNC(=O)C2CSC(=O)C2)cc1 (stereo not given) | -18.7% | – |
| CC1CCC(C(=O)O)([C@H](Br)C(=O)O)CC1 (stereo not given in full) | -6.22% [at 11.4 µM] | – |
| c1c[nH]c(CN2CCOCC2)n1 | -9.4% [at 11.4 µM] | – |
| O=C(NN1C(=O)c2ccccc2C1=O)C1CCCCC1 | -28.6% | – |
| O=C1C(Cc2ccccc2)NC(=S)N1c1ccccc1 (stereo not given) | -101% | – |
| Cn1cccc1C(=O)N1CCC2(CCN(C(=O)Nc3cccc(F)c3)CC2)CC1 | -1.96% | – |
| C/C(=N/NC(=O)c1ccc(C)s1)c1cccc(NC(=O)COc2ccc(Cl)cc2C)c1 | – | 1.26 µM (active) |
| COC(=O)C/C=C\[C@@H](C)[C@@H](/C=N\O[C@@H](C)c1cn([C@H]2COC[C@H]2O)nn1)NS(=O)(=O)c1ccc(C)cc1 | 16% [at 11.4 µM] | – |
| COc1ccccc1NC(=O)N1CCC(c2nnc(SCC(N)=O)n2C)CC1 | 8.31% | – |
| O=C(c1ccccc1)c1c[nH]c(C(=O)NCCCN2CCOCC2)c1 | 16.5% | – |
| S=C(NCc1ccco1)N1CCN(C(c2ccccc2)c2ccccc2)CC1 | – | 3.16 µM (active) |
